# Experimental data as given in paper PMC7862700, “An all-to-all approach to the identification of sequence-specific readers for epigenetic DNA modifications on cytosine”.
# Key:
# Experiment in all cases: DAPPL (digital affinity profiling via proximity ligation, sequencing); 10 mM Tris-HCl pH 7.5, 50 mM NaCl, 1 mM DTT, 4% glycerol, room temperature, 30 min; GST-TFs on glutathione beads, 16-mer random dsDNA library, 0.1% formaldehyde crosslink after washing; high values mean tight binding
# [1] = biological target: T1, FEV (Homo sapiens, UniProt Q99581 1-238); conditions: protein: recombinant; tags: N-terminal GST; dsDNA, one strand shown
# T1 sequence: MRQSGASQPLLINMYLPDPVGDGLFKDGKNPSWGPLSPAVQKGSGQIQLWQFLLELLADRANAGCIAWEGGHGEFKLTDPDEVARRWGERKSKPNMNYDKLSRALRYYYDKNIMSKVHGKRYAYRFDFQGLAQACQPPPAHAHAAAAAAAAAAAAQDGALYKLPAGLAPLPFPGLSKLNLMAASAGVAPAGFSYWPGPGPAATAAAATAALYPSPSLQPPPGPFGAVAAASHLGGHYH
# Procedure, shortened: (§1)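 Pools of DNA-barcoded human transcription factors, expressed in yeast as GST fusions on glutathione beads and combined with a tag-only sample, were incubated with 200 nmole of a 16-mer random double-stranded DNA library. Incubation took 30 min at room temperature in Tris/NaCl/DTT/glycerol buffer and was followed by washing, 0.1% formaldehyde crosslinking, proximity ligation (BsaI/T4 ligase, 1 h, 37 °C), PCR amplification and sequencing on an Illumina NextSeq500. Binding signal is the ratio of a hexamer's read frequency for a factor to its frequency for the tag-only sample.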
# [2] = biological target: ETV5 (Homo sapiens, UniProt P41161 1-510); conditions: protein: recombinant; tags: N-terminal GST; dsDNA, one strand shown
# Procedure, shortened: as §1
# [3] = biological target: HSF1 (Homo sapiens, UniProt Q00613 1-529); conditions: protein: recombinant; tags: N-terminal GST; chain copies: 3; dsDNA, one strand shown
# Procedure, shortened: as §1
# [4] = biological target: T2, SPIC (Homo sapiens, UniProt Q8N5J4 1-248); conditions: protein: recombinant; tags: N-terminal GST; dsDNA, one strand shown
# T2 sequence: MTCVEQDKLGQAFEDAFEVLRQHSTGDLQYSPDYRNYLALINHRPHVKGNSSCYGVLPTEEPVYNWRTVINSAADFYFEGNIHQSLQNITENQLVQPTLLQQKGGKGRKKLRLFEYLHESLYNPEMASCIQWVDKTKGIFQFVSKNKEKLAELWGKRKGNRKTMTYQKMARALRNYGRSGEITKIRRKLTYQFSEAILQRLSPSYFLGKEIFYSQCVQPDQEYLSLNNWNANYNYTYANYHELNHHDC
# Procedure, shortened: as §1
# [5] = biological target: ELF4 (Homo sapiens, UniProt Q99607 1-663); conditions: protein: recombinant; tags: N-terminal GST; dsDNA, one strand shown
# Procedure, shortened: as §1
# [6] = biological target: T3, ELK4 (Homo sapiens, UniProt P28324-2 1-405); conditions: protein: recombinant; tags: N-terminal GST; dsDNA, one strand shown
# T3 sequence: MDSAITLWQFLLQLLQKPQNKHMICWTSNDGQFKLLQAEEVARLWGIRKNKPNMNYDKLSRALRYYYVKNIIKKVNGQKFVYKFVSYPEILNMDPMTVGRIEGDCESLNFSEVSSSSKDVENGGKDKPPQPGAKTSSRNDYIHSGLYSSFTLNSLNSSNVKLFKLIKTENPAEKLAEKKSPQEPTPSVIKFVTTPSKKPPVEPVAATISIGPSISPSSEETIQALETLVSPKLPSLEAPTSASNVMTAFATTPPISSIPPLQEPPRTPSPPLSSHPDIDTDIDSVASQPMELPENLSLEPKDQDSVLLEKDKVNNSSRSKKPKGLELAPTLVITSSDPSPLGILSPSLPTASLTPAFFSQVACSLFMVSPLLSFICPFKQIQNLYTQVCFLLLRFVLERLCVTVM
# Procedure, shortened: as §1
# [7] = biological target: T4, ETV2 (Homo sapiens, UniProt O00321 1-342); conditions: protein: recombinant; tags: N-terminal GST; dsDNA, one strand shown
# T4 sequence: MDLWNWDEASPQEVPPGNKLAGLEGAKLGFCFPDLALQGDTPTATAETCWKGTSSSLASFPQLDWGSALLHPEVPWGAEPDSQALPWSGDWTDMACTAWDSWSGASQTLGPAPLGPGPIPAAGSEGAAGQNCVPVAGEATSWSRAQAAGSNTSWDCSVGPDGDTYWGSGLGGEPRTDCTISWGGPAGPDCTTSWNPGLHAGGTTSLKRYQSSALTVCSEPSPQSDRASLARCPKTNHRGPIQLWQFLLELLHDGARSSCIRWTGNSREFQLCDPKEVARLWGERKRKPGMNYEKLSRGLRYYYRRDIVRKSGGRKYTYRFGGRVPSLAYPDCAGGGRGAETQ
# Procedure, shortened: as §1
# [8] = biological target: T5, ELF3 (Homo sapiens, UniProt P78545 1-371); conditions: protein: recombinant; tags: N-terminal GST; dsDNA, one strand shown
# T5 sequence: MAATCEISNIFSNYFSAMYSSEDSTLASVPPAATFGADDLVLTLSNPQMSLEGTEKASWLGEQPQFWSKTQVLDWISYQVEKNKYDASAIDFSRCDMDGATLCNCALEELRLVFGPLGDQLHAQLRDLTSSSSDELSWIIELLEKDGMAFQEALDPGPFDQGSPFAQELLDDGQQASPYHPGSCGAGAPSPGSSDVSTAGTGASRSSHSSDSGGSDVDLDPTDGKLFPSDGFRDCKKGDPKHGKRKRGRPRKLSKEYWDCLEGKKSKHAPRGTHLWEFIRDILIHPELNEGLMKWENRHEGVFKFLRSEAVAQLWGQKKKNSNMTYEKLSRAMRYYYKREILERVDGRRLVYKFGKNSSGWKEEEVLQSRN
# Procedure, shortened: as §1
# [9] = biological target: CRX (Homo sapiens, UniProt O43186 1-299); conditions: protein: recombinant; tags: N-terminal GST; dsDNA, one strand shown
# Procedure, shortened: as §1
# [10] = biological target: ETV1 (Homo sapiens, UniProt P50549 1-477); conditions: protein: recombinant; tags: N-terminal GST; dsDNA, one strand shown
# Procedure, shortened: as §1
# Chain of ETV5 (P41161 whole entry): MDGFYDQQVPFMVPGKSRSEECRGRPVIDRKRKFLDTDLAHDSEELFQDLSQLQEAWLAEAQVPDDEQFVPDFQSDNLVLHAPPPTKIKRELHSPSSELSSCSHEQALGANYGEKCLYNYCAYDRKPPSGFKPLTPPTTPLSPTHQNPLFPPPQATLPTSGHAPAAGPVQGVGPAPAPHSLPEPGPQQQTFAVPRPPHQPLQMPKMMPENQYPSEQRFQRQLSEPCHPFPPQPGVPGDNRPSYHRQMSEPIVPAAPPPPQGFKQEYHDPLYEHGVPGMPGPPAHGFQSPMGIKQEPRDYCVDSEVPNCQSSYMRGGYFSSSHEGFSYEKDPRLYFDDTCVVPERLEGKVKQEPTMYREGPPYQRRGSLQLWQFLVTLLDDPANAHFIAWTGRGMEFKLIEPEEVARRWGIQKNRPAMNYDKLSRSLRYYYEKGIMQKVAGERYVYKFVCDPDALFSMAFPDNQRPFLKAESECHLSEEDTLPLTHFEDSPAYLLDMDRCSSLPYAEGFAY
# Chain of CRX (O43186 whole entry): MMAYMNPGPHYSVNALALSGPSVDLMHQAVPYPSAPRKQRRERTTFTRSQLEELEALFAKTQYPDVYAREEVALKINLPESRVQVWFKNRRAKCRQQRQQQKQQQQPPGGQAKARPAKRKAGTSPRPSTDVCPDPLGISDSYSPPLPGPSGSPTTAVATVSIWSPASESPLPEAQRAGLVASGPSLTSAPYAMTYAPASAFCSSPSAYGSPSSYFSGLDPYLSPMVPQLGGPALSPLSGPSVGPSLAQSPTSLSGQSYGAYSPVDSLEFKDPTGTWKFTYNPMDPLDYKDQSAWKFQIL
# Chain of ETV1 (P50549 whole entry): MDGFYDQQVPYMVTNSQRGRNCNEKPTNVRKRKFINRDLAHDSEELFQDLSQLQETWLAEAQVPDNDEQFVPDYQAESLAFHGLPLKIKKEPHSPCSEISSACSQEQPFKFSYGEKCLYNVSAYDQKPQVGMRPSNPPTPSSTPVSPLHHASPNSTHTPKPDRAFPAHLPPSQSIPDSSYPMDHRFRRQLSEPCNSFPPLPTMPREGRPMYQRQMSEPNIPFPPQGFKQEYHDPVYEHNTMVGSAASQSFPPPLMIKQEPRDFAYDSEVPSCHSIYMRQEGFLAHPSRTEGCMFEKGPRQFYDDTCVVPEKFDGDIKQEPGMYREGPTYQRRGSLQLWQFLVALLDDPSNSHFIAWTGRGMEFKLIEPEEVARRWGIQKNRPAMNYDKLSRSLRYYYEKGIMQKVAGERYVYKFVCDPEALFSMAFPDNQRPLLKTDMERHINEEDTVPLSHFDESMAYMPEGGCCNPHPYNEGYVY
# Chain of HSF1 (Q00613 whole entry): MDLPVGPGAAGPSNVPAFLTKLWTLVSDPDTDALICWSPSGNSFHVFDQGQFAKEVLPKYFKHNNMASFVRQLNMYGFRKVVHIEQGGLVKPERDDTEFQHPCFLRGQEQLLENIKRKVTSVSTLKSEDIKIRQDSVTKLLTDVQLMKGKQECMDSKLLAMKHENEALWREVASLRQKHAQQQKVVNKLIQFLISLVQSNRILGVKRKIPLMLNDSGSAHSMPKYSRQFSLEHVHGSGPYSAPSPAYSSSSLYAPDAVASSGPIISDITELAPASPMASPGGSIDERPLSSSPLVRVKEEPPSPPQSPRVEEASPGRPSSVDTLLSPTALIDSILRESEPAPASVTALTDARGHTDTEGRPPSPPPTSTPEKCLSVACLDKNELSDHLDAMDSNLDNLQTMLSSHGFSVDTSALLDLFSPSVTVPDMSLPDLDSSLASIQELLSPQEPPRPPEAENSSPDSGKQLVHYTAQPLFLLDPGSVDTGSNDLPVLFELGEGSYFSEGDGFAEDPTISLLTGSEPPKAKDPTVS
# Chain of ELF4 (Q99607 whole entry): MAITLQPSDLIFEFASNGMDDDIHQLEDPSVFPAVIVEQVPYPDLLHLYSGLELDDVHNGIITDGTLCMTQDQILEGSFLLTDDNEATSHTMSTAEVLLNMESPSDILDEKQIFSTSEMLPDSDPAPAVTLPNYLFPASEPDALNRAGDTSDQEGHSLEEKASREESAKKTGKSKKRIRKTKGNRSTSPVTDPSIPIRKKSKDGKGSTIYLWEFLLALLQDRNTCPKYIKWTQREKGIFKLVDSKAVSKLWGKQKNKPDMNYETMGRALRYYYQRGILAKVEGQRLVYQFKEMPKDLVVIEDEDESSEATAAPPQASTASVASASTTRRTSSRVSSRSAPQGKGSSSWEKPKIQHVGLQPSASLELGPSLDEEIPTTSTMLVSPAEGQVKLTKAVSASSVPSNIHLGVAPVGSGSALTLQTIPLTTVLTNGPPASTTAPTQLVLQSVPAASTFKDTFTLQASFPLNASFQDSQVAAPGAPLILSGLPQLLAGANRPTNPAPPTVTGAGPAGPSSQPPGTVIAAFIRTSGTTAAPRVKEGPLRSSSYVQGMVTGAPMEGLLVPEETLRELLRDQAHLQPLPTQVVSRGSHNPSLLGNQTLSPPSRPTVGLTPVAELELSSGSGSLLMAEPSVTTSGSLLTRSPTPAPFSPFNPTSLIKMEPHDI
Sequence,binding signal [1],binding signal [2],binding signal [3],binding signal [4],binding signal [5],binding signal [6],binding signal [7],binding signal [8],binding signal [9],binding signal [10]
AATTCC,"2.05 fold enrichment (6-mer frequency, TF over GST control)","2.1 fold enrichment (6-mer frequency, TF over GST control)","2.07 fold enrichment (6-mer frequency, TF over GST control)","1.93 fold enrichment (6-mer frequency, TF over GST control)","1.92 fold enrichment (6-mer frequency, TF over GST control)","1.55 fold enrichment (6-mer frequency, TF over GST control)","2.11 fold enrichment (6-mer frequency, TF over GST control)","1.7 fold enrichment (6-mer frequency, TF over GST control)","2.04 fold enrichment (6-mer frequency, TF over GST control)","1.95 fold enrichment (6-mer frequency, TF over GST control)"
TGAATA,"1.06 fold enrichment (6-mer frequency, TF over GST control)","1.13 fold enrichment (6-mer frequency, TF over GST control)","1.24 fold enrichment (6-mer frequency, TF over GST control)","1.22 fold enrichment (6-mer frequency, TF over GST control)","1.13 fold enrichment (6-mer frequency, TF over GST control)","1.12 fold enrichment (6-mer frequency, TF over GST control)","1 fold enrichment (6-mer frequency, TF over GST control)","1.08 fold enrichment (6-mer frequency, TF over GST control)","1.16 fold enrichment (6-mer frequency, TF over GST control)","1.15 fold enrichment (6-mer frequency, TF over GST control)"
ACAAAT,"1.16 fold enrichment (6-mer frequency, TF over GST control)","1.16 fold enrichment (6-mer frequency, TF over GST control)","1.17 fold enrichment (6-mer frequency, TF over GST control)","1.12 fold enrichment (6-mer frequency, TF over GST control)","1.18 fold enrichment (6-mer frequency, TF over GST control)","1.04 fold enrichment (6-mer frequency, TF over GST control)","1.16 fold enrichment (6-mer frequency, TF over GST control)","1.22 fold enrichment (6-mer frequency, TF over GST control)","1.29 fold enrichment (6-mer frequency, TF over GST control)","1.15 fold enrichment (6-mer frequency, TF over GST control)"
CAATTC,"1.24 fold enrichment (6-mer frequency, TF over GST control)","1.37 fold enrichment (6-mer frequency, TF over GST control)","1.19 fold enrichment (6-mer frequency, TF over GST control)","1.16 fold enrichment (6-mer frequency, TF over GST control)","1.31 fold enrichment (6-mer frequency, TF over GST control)","1.25 fold enrichment (6-mer frequency, TF over GST control)","1.39 fold enrichment (6-mer frequency, TF over GST control)","1.34 fold enrichment (6-mer frequency, TF over GST control)","1.07 fold enrichment (6-mer frequency, TF over GST control)","1.21 fold enrichment (6-mer frequency, TF over GST control)"
CACGAT,"1.23 fold enrichment (6-mer frequency, TF over GST control)","1.26 fold enrichment (6-mer frequency, TF over GST control)","1.27 fold enrichment (6-mer frequency, TF over GST control)","1.55 fold enrichment (6-mer frequency, TF over GST control)","1.34 fold enrichment (6-mer frequency, TF over GST control)","1.24 fold enrichment (6-mer frequency, TF over GST control)","1.17 fold enrichment (6-mer frequency, TF over GST control)","1.36 fold enrichment (6-mer frequency, TF over GST control)","1.39 fold enrichment (6-mer frequency, TF over GST control)","1.28 fold enrichment (6-mer frequency, TF over GST control)"
CTTCGT,"1.33 fold enrichment (6-mer frequency, TF over GST control)","1.33 fold enrichment (6-mer frequency, TF over GST control)","1.31 fold enrichment (6-mer frequency, TF over GST control)","1.4 fold enrichment (6-mer frequency, TF over GST control)","1.29 fold enrichment (6-mer frequency, TF over GST control)","1.39 fold enrichment (6-mer frequency, TF over GST control)","1.41 fold enrichment (6-mer frequency, TF over GST control)","1.41 fold enrichment (6-mer frequency, TF over GST control)","1.22 fold enrichment (6-mer frequency, TF over GST control)","1.32 fold enrichment (6-mer frequency, TF over GST control)"
TTGGGG,"1.17 fold enrichment (6-mer frequency, TF over GST control)","1.24 fold enrichment (6-mer frequency, TF over GST control)","1.11 fold enrichment (6-mer frequency, TF over GST control)","1.21 fold enrichment (6-mer frequency, TF over GST control)","1.24 fold enrichment (6-mer frequency, TF over GST control)","1.34 fold enrichment (6-mer frequency, TF over GST control)","1.17 fold enrichment (6-mer frequency, TF over GST control)","1.24 fold enrichment (6-mer frequency, TF over GST control)","1.23 fold enrichment (6-mer frequency, TF over GST control)","1.38 fold enrichment (6-mer frequency, TF over GST control)"
GGCTTC,"1.77 fold enrichment (6-mer frequency, TF over GST control)","1.69 fold enrichment (6-mer frequency, TF over GST control)","1.45 fold enrichment (6-mer frequency, TF over GST control)","1.6 fold enrichment (6-mer frequency, TF over GST control)","1.55 fold enrichment (6-mer frequency, TF over GST control)","1.44 fold enrichment (6-mer frequency, TF over GST control)","1.76 fold enrichment (6-mer frequency, TF over GST control)","1.64 fold enrichment (6-mer frequency, TF over GST control)","1.25 fold enrichment (6-mer frequency, TF over GST control)","1.6 fold enrichment (6-mer frequency, TF over GST control)"
